Measured values taken from PubChem BioAssay AID602468 (The Scripps Research Institute Molecular Screening Center, 2012).
Unmarked numbers belong to inactive results. The rule behind the calls is not given here.

System: MBM
Experiment: selectivity across cysteine-reactive proteome – gel-based competitive ABPP, fluorescence, MBM, Neuro-2A, selectivity assay for PME-1 inhibitor project, late-stage follow-up (AID 602468)
Conditions: MBM or Neuro-2A, in vitro, at 10 µM, stronger effect = lower value

For CC[C@@]1(c2ccc(C)cc2)C(=O)N(C(=O)OC(C)C)N1C(=O)OC(C)C, which number of anti-targets inhibited is on record?
Its number of anti-targets inhibited is 0.
